# Results published in PubChem BioAssay (EPA / NIEHS).
# Several values for one entry are separate records, joined by “and”; a condition that tells them apart may be missing. Identical values can stand only once. Inconclusive results are not listed. The source holds several records for some structures; these can differ, active in one and inactive in another. Activity calls are given as the source filed them. How the source made its calls: active means hit-call score of the fitted dose curve at least 0.9, where 1 is the maximum; inconclusive means response in the unintended direction; inactive means score below 0.9.
# Biological target: human Adenosine A2a Receptor (AdoRA2a), ADORA2A (gene 135) (UniProt P29274)
# Assay: NVS_GPCR_hAdoRA2a: NovaScreen (NVS) G Protein-Coupled Receptor Assay for human Adenosine A2a Receptor (AdoRA2a) (AID 2283256)
# In short: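 Radioligand displacement on HEK293-derived membrane protein, cell-free; filter-based scintillation counting 1.5 hours after dosing, loss of signal vs DMSO. Single-point duplicate screen at 25 uM, actives retested in concentration series.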
# human Adenosine A2a Receptor (AdoRA2a), ADORA2A (gene 135), sequence (P29274 whole entry, looked up): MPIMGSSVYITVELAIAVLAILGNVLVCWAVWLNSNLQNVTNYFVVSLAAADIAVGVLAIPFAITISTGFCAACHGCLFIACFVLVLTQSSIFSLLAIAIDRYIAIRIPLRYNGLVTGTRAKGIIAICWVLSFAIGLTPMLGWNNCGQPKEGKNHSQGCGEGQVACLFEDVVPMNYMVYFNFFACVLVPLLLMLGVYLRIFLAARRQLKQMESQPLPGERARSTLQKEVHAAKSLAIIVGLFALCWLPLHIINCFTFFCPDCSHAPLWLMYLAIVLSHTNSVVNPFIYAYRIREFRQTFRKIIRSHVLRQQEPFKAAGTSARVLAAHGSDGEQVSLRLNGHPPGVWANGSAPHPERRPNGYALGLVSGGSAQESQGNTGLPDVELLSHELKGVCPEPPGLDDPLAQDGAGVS
Structure (SMILES),AC50,outcome
CCOC(=O)CC(SP(=S)(OC)OC)C(=O)OCC (stereo not drawn),5.74 µM (active),–
COc1nc(NC(C)C)nc(NC(C)C)n1,9.33 µM (active),–
CCNc1nc(Cl)nc(NC(C)C)n1,4.96 µM (active) and 6.26 µM (active),inactive
CCCN(CCC)c1c([N+](=O)[O-])cc(S(N)(=O)=O)cc1[N+](=O)[O-],–,inactive
Oc1ccccc1-c1ccccc1,–,inactive

# Biological target: human Adrenergic, Alpha 2A Receptor (Adra2A), ADRA2A (gene 150) (UniProt P08913)
# Assay: NVS_GPCR_hAdra2A: NovaScreen (NVS) G Protein-Coupled Receptor Assay for human Adrenergic, Alpha 2A Receptor (Adra2A) (AID 2283257)
# In short: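 Radioligand filter-binding was run on HT29-derived membranes, cell-free, read by scintillation counting 1 h after dosing. Primary screening was in duplicate at 25 uM, with concentration series in follow-up. Loss of signal versus DMSO indicates displacement.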
# human Adrenergic, Alpha 2A Receptor (Adra2A), ADRA2A (gene 150), sequence (P08913 whole entry, looked up): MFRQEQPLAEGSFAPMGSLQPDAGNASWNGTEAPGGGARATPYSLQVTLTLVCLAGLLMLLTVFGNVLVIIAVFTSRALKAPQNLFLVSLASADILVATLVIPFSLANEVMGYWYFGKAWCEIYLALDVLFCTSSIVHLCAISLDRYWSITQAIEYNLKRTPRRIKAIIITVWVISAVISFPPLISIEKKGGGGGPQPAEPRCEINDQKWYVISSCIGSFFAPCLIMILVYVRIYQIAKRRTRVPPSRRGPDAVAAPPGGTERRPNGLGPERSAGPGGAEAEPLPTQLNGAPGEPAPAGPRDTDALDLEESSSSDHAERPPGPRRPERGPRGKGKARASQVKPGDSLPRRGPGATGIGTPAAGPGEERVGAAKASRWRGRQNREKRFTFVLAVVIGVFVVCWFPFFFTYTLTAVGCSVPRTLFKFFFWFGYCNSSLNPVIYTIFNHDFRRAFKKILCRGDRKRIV
Structure (SMILES),outcome,AC50
N#CC(CCc1ccc(Cl)cc1)(Cn1cncn1)c1ccccc1 (stereo not drawn),inactive,–
O=C(Nc1ccccc1)Nc1ccnc(Cl)c1,–,11.6 µM (active)
CCON=C(CC)C1=C(O)CC(c2c(C)cc(C)cc2C)CC1=O (stereo not drawn),–,4.3 µM (active)
Fc1ccc(Oc2ccnc3cc(Cl)cc(Cl)c23)cc1,inactive,–

# Biological target: human Adrenergic, Beta 1 Receptor (Adrb1), ADRB1 (gene 153) (UniProt P08588)
# Assay: NVS_GPCR_hAdrb1: NovaScreen (NVS) G Protein-Coupled Receptor Assay for human Adrenergic, Beta 1 Receptor (Adrb1) (AID 2283258)
# In short: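 Cell-free radioligand displacement on receptor from human neuroepithelioma cells; 2 h after dosing, filter-based scintillation counting. Primary screen in duplicate at 25 uM, actives retested in concentration series; loss of signal vs DMSO baseline.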
# human Adrenergic, Beta 1 Receptor (Adrb1), ADRB1 (gene 153), sequence (P08588 whole entry, looked up): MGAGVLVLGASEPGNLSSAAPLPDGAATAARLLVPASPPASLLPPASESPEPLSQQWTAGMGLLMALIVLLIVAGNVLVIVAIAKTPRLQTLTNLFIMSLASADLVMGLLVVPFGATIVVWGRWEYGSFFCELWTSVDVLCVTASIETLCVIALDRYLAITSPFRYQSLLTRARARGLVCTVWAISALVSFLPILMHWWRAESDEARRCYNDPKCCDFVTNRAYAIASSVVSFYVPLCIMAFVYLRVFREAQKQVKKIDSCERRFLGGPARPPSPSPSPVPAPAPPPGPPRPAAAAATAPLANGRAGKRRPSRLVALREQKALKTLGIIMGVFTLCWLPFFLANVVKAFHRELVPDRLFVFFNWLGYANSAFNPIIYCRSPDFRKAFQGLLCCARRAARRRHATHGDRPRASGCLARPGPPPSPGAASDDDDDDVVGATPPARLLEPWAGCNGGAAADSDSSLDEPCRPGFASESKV
row,Structure (SMILES),outcome
1,C#CCOS(=O)OC1CCCCC1Oc1ccc(C(C)(C)C)cc1 (stereo not drawn),inactive
2,CN(C)C(=S)SSC(=S)N(C)C,inactive
3,C=CCC1=C(C)C(OC(=O)C2C(C=C(C)C)C2(C)C)CC1=O (stereo not drawn),inactive
4,CO/C=C(/C(=O)OC)c1ccccc1Oc1cc(Oc2ccccc2C#N)ncn1,inactive
5,COc1ccc(C(c2ccc(OC)cc2)C(Cl)(Cl)Cl)cc1,inactive

# Biological target: human Adrenergic, Alpha 2c Receptor (Adra2C), ADRA2C (gene 152) (UniProt P18825)
# Assay: NVS_GPCR_hAdra2C: NovaScreen (NVS) G Protein-Coupled Receptor Assay for human Adrenergic, Alpha 2c Receptor (Adra2C) (AID 2283259)
# In short: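 Radioligand binding on Sf9-expressed receptor membranes, 1 h after chemical dosing, filter-based scintillation read-out. Loss of binding fitted positively versus DMSO; primary duplicate screen at 25 uM, actives retested in concentration series.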
# human Adrenergic, Alpha 2c Receptor (Adra2C), ADRA2C (gene 152), sequence (P18825 whole entry, looked up): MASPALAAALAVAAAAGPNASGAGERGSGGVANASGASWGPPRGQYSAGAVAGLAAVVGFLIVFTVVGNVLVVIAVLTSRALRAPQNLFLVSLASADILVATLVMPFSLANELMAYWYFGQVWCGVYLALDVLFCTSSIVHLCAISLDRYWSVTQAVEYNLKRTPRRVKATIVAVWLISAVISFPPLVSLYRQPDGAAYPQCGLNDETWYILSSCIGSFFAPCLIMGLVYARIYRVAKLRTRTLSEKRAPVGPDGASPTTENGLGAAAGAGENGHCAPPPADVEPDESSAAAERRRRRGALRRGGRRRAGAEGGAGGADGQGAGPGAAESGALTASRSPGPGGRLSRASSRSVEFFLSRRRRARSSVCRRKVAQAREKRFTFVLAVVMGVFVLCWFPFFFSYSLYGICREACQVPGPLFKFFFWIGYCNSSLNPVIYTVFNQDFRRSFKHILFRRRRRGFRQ
Structure (SMILES),outcome,AC50
C=CCC1=C(C)C(OC(=O)C2C(C=C(C)C)C2(C)C)CC1=O (stereo not drawn),inactive,–
O=C(Nc1ccccc1)Nc1ccnc(Cl)c1,–,11.2 µM (active)
COc1ccc(C(c2ccc(OC)cc2)C(Cl)(Cl)Cl)cc1,inactive,–
